System: DRIVER-selected RNA biosensor (aptazyme) pool
Assay: maximum fold change of ribozyme cleavage across biosensor pool versus no-compound control; higher = stronger biosensor response (ligand inhibits cleavage)
Settings: 10 µM
How it was run: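 Fold change of cleavage, the ratio of cleaved:uncleaved read fractions versus a no-compound condition corrected with reference sequences, is given as the maximum over all biosensors. It was measured by CleaveSeq on a pool of 1,730 array-resynthesized ribozyme biosensors transcribed by T7 with 9 mM rNTPs for 15–30 min at 37°C in the presence of one compound at 10 µM final, added from a 10x DMSO stock. After reverse transcription at 50°C, cleaved and uncleaved products were PCR-barcoded and counted by Illumina sequencing.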

Structure (SMILES)	maximum fold change
CCOC(=O)c1cnc(SC)nc1N	3.4
CC(C)NC(=O)C1(c2ccccc2)CCCC1	2.11
CC(=O)N1C(=N)S/C(=C/c2cc3ccc(C)cc3nc2O)C1=O	7.51
CCCN(CCC)CCCNS(=O)(=O)c1ccc(OCC)c2ncccc12	2.96
CN(C)CCNC(=O)CCn1c(=O)c2cccn2c2cccnc21	3.34
C=C(C)Cn1c(NCCCN2CCOCC2)nc2c1c(=O)[nH]c(=O)n2C	2.3
CC(C)CCNC(=O)Cn1c2c(c(-c3ccccc3Cl)cc1=O)CCC2	2.06
Cc1ccccc1-c1nc(CS(=O)(=O)CC(=O)NC2CCCCC2C)c(C)o1 (stereo not drawn)	2.07
C=CC[n+]1c(/C=C2\C=CC=CN2C)sc2ccccc21	13.8
CCOc1ccccc1-n1cc2c(c1-c1cccc(C)c1)c(=O)n(C)c(=O)n2C	1.83
CNc1cnn(C23CC4CC(CC(CC(=O)O)(C4)C2)C3)c(=O)c1Cl	4.5
Cc1ccc2[nH]c(=O)c3cc(C(=O)NCCCN(C)Cc4ccccc4)sc3c2c1	7.38
N#C/C(=Cc1c(Oc2ccccc2Cl)nc2n(c1=O)cccc2)/c1nc2c([nH]1)cccc2	7.4
COc1ccc(C(=O)/C=C2\Nc3ccc(C(=O)NCc4cccc(OC)c4)cc3NC2=O)cc1	7.89
CCOC(=O)c1cnc(SC)nc1NC(=O)CSCc1csc2c1CCCC2	3.61
Cc1cc(NC(=O)CSc2nc3ncccc3c(=O)n2CCc2ccccc2)[nH]n1	3.45
COc1ccc(-c2nc(CS(=O)(=O)CC(=O)NC3CCC(C)CC3)c(C)o2)cc1 (stereo not drawn)	2.18
CN1C(=O)c2ccccc2C(C(=O)O)C1c1c[nH]c2ccccc12 (stereo not drawn)	2.39
